sPLA2-III inh: Blocks human group III sPLA2 activity. AID 743126. QFRET BODIPY PC-A2 liposome hydrolysis, fluorescence. inhibition, % at 12.2 µM. 370,000 compounds, 0.56% hits. Q9NZ20;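 active means inhibition above mean plus 3 SD of compounds lying within the high and low control bounds, cut at about 19% in these data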;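 further: 0% = median of test compound wells and 100% = no enzyme DMSO wells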
Target sequence (Q9NZ20 whole entry, looked up): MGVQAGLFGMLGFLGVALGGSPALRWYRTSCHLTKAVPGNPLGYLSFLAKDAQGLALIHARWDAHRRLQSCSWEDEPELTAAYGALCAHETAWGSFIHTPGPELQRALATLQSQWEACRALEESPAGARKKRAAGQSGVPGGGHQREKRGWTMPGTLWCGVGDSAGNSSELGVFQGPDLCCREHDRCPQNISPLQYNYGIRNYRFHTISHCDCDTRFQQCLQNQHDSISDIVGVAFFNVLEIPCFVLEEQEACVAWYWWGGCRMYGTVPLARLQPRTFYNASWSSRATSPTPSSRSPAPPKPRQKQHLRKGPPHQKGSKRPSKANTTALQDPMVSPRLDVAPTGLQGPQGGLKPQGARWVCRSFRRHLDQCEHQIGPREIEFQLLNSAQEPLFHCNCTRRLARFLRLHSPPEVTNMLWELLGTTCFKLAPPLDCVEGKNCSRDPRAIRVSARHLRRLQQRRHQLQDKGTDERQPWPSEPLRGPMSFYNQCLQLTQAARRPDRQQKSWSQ
UBC13 polyUb: blocks human UBC13 polyubiquitin chain formation; P61088; TR-FRET; inhibition, % at 20 µM; 330,000 compounds, 0.47% hits; AID 485273; in the data active means inhibition above about 45%, passing the limit was not always enough
NR3A LBD binder: NR3A (human) ligand-binding domain modulation; Tm shift relative to glycine control, % at 25 µM; 340,000 compounds, 2.5% hits; NR3A LBD differential scanning fluorimetry, Tm shift; 0% = protein alone, 100% = glycine-bound protein; AID 1259313;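 active means melting temperature shift of at least 10% of the positive control shift, at one fixed dose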
UBC9 SUMO inh: inhibitors of human SUMOylation (UBC9) | P63279 | HTRF SUMOylation assay, SAE1/SAE2 + UBC9, in vitro | inhibition, % at 35 µM | 290,000 compounds, 0.36% hits; in the data active means inhibition above about 50%, passing the limit was not always enough
Numbers without * were called inactive; / = not tested or not shown. This is a sample that favours compounds with a hit; in the whole collection about 3.3% have one here.

SMILES	sPLA2-III inh	UBC13 polyUb	NR3A LBD binder	UBC9 SUMO inh
O=C(O)CCCC(=O)Nc1cccc(-c2nc3ccccc3[nH]2)c1	2	4	0	9
N#C/C(=C/c1cccs1)c1nc2ccccc2[nH]1	1	-14	15*	-16
Cc1nc2c(C)cccc2cc1C(=O)N/N=C/c1cccnc1	4	-7	14*	-7
O=C(O)CCSc1nc2ccc(Br)cc2[nH]1	3	-3	13*	-20
COc1ccc(-n2c(N)c(C#N)c3ccc([N+](=O)[O-])cc3c2=O)cc1	5	-2	-1	9
COC(=O)C1CN(Cc2cn(CCC3OCCO3)nn2)CCS(=O)(=O)N1Cc1ccc(C)cc1 (configuration not stated)	6	/	/	/
Cc1ccc(S(=O)(=O)NCCCc2ccc3c(c2)[C@]2(CCC[C@@H](OCc4ccccc4)[C@@H]2NC(=O)CCc2ccccc2)C(=O)N3Cc2ccccc2)cc1	-2	/	/	/
O=C(CSc1nnc(COc2ccccc2)n1-c1ccc(Cl)cc1)Nc1ccc(OCc2ccccc2)cc1	-3	/	/	/
Cc1cc(C)cc(Oc2cc(NC(=O)c3cn(C)nc3C)cc([N+](=O)[O-])c2)c1	-6	20	13*	-2
COc1cc(/C=C2\C(=O)N(c3ccc(NC(C)=O)cc3)N=C2c2ccccc2)ccc1O	5	-171	3	35
Nc1[nH]c(C(=O)c2ccccc2)c(-c2ccc(Br)cc2)c1C(=O)NCCCN1CCOCC1	4	/	/	/
Oc1cccc(Nc2nc(O)c(/C=C3\C=Nc4ccccc43)s2)c1	-30	-9	21*	2
O=C(Nc1ccccc1)c1nc[nH]c1C(=O)NCCN(CCNC(=O)c1[nH]cnc1C(=O)Nc1ccccc1)CCNC(=O)c1[nH]cnc1C(=O)Nc1ccccc1	-5	-7	13*	/
CCCCn1c(SCC(=O)c2ccc(O)c(O)c2)nc2ccsc2c1=O	/	-7	25*	5
CCCOc1ccc(-c2nc(CSCC(=O)NC3CC3)c(C)o2)cc1	-5	/	/	/
C=CCN1C(=O)[C@@H](CC(=O)NCc2ccc(OC)c(OC)c2)[C@]2(C(=O)OCC)CCCCC/C=C/12	-3	/	/	/
NS(=O)(=O)c1ccc(NC(=S)NCCc2ccccc2)cc1	-9	-1	12*	2
Cc1cccc(-[n+]2c(C)cc(C)c3c(=O)[nH]c(=O)[nH]c32)c1	10	8	12*	32
Cc1ccc(NC2Sc3ccccc3NC2=O)cc1 (configuration not stated)	2	-28	13*	-10
Nc1c(C(=O)Nc2ccccc2)sc2nc3c(c(-c4ccco4)c12)CCC3	6	-29	-1	47
C/C(=N\NC(=S)Nc1ccccc1C)c1ccc(O)cc1	/	50*	-8	0
CCOC(=O)[C@]12CCCC=C1N(Cc1ccc(OC)cc1)C(=O)[C@@H]2CC(=O)NCc1ccc(OC)c(OC)c1	-8	/	/	/
N#CCCN(Cc1cccnc1)S(=O)(=O)c1ccc(S(=O)(=O)NC2CCCCC2)cc1	-1	2	14*	21
O=C(NCC(=O)N1CCCCC1)c1ccc2ccccc2c1	1	4	1	-2
O=[N+]([O-])c1ccc(NC(=S)NCc2ccc(F)cc2)cc1	-18	3	7	0
SMILES	sPLA2-III inh	UBC13 polyUb	NR3A LBD binder	UBC9 SUMO inh
COc1ccc2c(c1)c(CC(=O)NCc1cc([N+](=O)[O-])ccc1O)c(C)n2C(=O)c1ccc(Cl)cc1	-6	-9	24*	24
CCCNC(=S)N1CCN(c2nc(-c3ccc(C)cc3)cs2)CC1	15	2	12*	-12
NC(=O)c1cc(-c2ccncc2)nc2ccc(Cl)cc12	-4	-6	2	4
CC(C)n1nnnc1C1(C)Cn2nccc2C(=O)N1Cc1cccc(C(F)(F)F)c1 (configuration not stated)	3	/	/	/
Cc1ccc(C(=O)N/C(=C\c2ccc(Br)cc2)c2nc(=S)[nH][nH]2)cc1	-7	-6	9	9
CCOc1cccc(C(=O)Nc2ccc3[nH]ncc3c2)c1	0	0	15*	10
Cc1ccc(/C=C(\C#N)c2nc3ccccc3[nH]2)s1	-4	-21	19*	16
Cc1ccc(Nc2nc3ccccc3s2)cc1	-3	0	22*	-12
Cc1ccc(Oc2ncccc2/C=N/OCc2ccc(Cl)cc2Cl)cc1	7	-1	14*	-13
CSCCCNC(=O)c1cn(C(C)c2ccccc2)nn1 (configuration not stated)	10	/	/	/
C/C(=N\NC(=O)c1cc2ccccc2cc1O)c1cccs1	-5	1	14*	20
COc1ccc(N(C)C(=O)Nc2ccc3c(c2)nnn3C)cc1	5	1	-1	24
C[C@@H]1N[C@H]2N(C1=O)c1ccccc1[C@@]21C[C@@H]2C(=O)N[C@](C)(O1)c1nc3ccccc3c(=O)n12	5	/	/	/
C/C(=N/NC(=O)CNC(=O)/C=C/c1ccccc1)c1ccco1	-3	-10	0	13
